Structures are written as SMILES. Values joined by “and” are separate entries in the source; they are usually repeats but may differ in a detail not shown here. Equal entries are not always repeated. Screen size: about 640,000 compounds; about 9,300 (1.5%) were called active. No stated cut-off is given here; in the data, active means inhibition above about 32%; inactive means the rest. The full list was thinned out, with actives kept by preference.

This experiment in a line: TEAD-YAP interaction inhibition, primary screen, TEAD-YAP interaction inhibitor project, luminescence, HEK-TIYL cells (AID 1259422).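 Further: 0% = median of test compound wells and 100% = reference inhibitor wells.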 The conditions noted are these: TEAD-Gal4/YAP UAS-luciferase luminescence, at 9.12 µM, hits give high values.
In general, inhibition refers to the drop in the measured response relative to a control, in per cent. For `COc1ccc(OC)c(C2/C(=C(\O)c3ccc(Br)cc3)C(=O)C(=O)N2CCCn2ccnc2)c1` (configuration not stated), the inhibition is -4.36% (inactive). `CN1CCN(NC(=O)c2cc3c(s2)CCCCC3)CC1`: the inhibition is 12.5% (inactive). For the compound `CCOC(=O)C1=C(C)NC2=C(C(=O)CC(C)(C)C2)C1c1cccs1` (configuration not stated), the inhibition was 7.66% (inactive). Regarding `COC(CNc1cc(-c2ccc(F)cc2)nc(-c2ccccn2)n1)OC`, the inhibition was 42.7% (active).

With `CCOc1ccc(S(=O)(=O)Nc2ccc(Cl)cc2C)cc1`, the inhibition was 53% (active).

`O=C(CSc1nc(=O)[nH]c2c1CCC2)N1CCCCCC1`: the inhibition is 1.26% (inactive). With `CCCNc1ccc2ncc(-c3ccco3)n2n1`, the inhibition was 3.49% (inactive). For `CCOC(=O)c1ccc(NC(=O)C2CC(=O)N(CCc3ccccc3)C(=Nc3ccccc3)S2)cc1` (configuration not stated), the inhibition was 5.21% (inactive).

With `CCOc1cc2c(cc1OCC)C(c1cc(OC)ccc1F)NCC2` (configuration not stated), the inhibition was 4.41% (inactive).

For the compound `CSc1nnc2c(n1)OC(c1ccc(N(C)C)cc1)Nc1ccc(Br)cc1-2` (configuration not stated), the inhibition is -2.24% (inactive). The result for `CC(=O)NC(c1ccccc1)c1ccc2cccnc2c1O` (configuration not stated) reads 82.8% (active). Regarding `O=C(NCCOc1ccccc1)c1cnc(N2CCCC2CO)s1` (configuration not stated), the inhibition is 81.8% (active). For `CCCCCCOc1cccc(NC(=O)Cn2c(-c3nonc3N)nc3ccccc32)c1`, the inhibition was 10.4% (inactive). `COc1cc(NS(=O)(=O)c2c(C)ccc3nsnc23)c2ncccc2c1`: the inhibition was -0.3% (inactive). For `Cc1cc(Cl)ccc1NC(=O)COc1ccc([N+](=O)[O-])cc1`, the inhibition is -9.13% (inactive). In the case of `CCc1ccccc1-n1c(SCC(=O)Nc2nc(C)cs2)nnc1-c1cccnc1`, the inhibition is 56.8% (active).

Regarding `Oc1c(CN2CCN(c3cccc(Cl)c3)CC2)cc(Br)c2cccnc12`, the inhibition is 5.69% (inactive). As for `CN(C)c1cc(F)cc(-c2ccnc(Nc3ccc(-n4cnc(N5CCOCC5)n4)cc3)n2)c1`, the inhibition was -6.66% (inactive). Consider `c1ccc2c(Nc3nc(NCCN4CCOCC4)c4ncn(-c5ccsc5)c4n3)nccc2c1`, for which the inhibition was 19.8% (inactive).

For `COc1ccc(CCn2c(SCC(=O)N3CCN(c4ccccc4OC)CC3)nc3ccccc3c2=O)cc1OC`, the inhibition is 36.9% (active). With `O=C(CNC1=NCCCCC1)c1ccc(-c2ccccc2)cc1`, the inhibition was -23.5% (inactive). Regarding `N#Cc1c(NC(=O)CSc2ccc([N+](=O)[O-])cn2)sc2c1CCCC2`, the inhibition was -0.26% (inactive).

On to `CCOC(=O)C1=C(C)NC2=C(C(=O)CC(c3ccccc3)C2)C1c1ccccn1` (configuration not stated), for which the inhibition was 11.1% (inactive) and 10.6% (inactive). Regarding `Cc1ccc(Nc2nc(-c3ccccc3Cl)nc3ccccc23)cc1Cl`, the inhibition was 9.51% (inactive).

Turning to `O=[N+]([O-])c1ccccc1S(=O)(=O)Nc1cccc2cccnc12`, the inhibition was 32.8% (active). Regarding `Nc1nnc(SCC(=O)NC2CCCc3ccccc32)s1` (configuration not stated), the inhibition was 0.12% (inactive).

As to `COC(=O)C(C)n1cnc2sc(-c3ccccc3)cc2c1=O` (configuration not stated), the inhibition is -25.2% (inactive). On to `COc1ccc(-c2cn3c4ccccc4n(N)c3n2)cc1`, for which the inhibition is 90% (active).

As for `COc1ccc2c(c1)CC(C(=O)Nc1ccc(-c3cn[nH]c3)cc1OCc1ccccc1)CO2` (configuration not stated), the inhibition is -15.1% (inactive). On to `Cc1ccc2c(c1)-c1c(cnn1CC(=O)NCCCN1CCCCCC1)CO2`, for which the inhibition was 4.66% (inactive). The result for `NC(=O)Cn1c(=O)n(CCCCC(=O)NCc2ccccc2Cl)c(=O)c2ccccc21` reads 2.5% (inactive); that for `CCOC(=O)c1sc2nc(C)nc(N3CCCCC3)c2c1C`, -2.79% (inactive). As for `CS(=O)(=O)N(CC(O)Cn1c2ccccc2c2ccccc21)c1ccccc1I` (configuration not stated), the figure is -12.3% (inactive); as for `COc1ccc(C(=O)Nc2nc(C)c(C)s2)c(OC)c1`, 94.8% (active). With `Cc1ccc2cc(C#N)c(SCC(=O)N3CC(=O)Nc4ccccc43)nc2c1C`, the inhibition is 63.3% (active). With `Fc1cc(-c2nc(Nc3ccc(CN4CCOCC4)cc3)ncc2F)cc(N2CCOCC2)c1`, the inhibition was 74.6% (active).

On to `NS(=O)(=O)c1cccc(N=C2C(=O)Nc3ccc([N+](=O)[O-])cc32)c1`, for which the inhibition was -2.91% (inactive). In the case of `CCC(C)NC(=O)c1ccc(S(=O)(=O)c2ccc(OC)cc2)c([N+](=O)[O-])c1` (configuration not stated), the inhibition was 32.4% (active). As for `Cc1ccc(C(=O)NCCNc2ccc([N+](=O)[O-])cc2)cc1`, the figure is 1.76% (inactive); as for `Fc1cccc(-c2nnc3ccc4cc(C(F)(F)F)ccc4n23)c1`, -12.5% (inactive). As for `Cc1cccc(N(CC(O)c2ccccc2)S(=O)(=O)c2ccc3c(c2)OCCO3)c1` (configuration not stated), the inhibition is 2.94% (inactive). Take `COC(=O)c1ccccc1NC(=O)C(=O)Nc1ccccc1C(=O)OC`: the inhibition is -3.84% (inactive).

Regarding `O=C(Cc1c(F)cccc1Cl)Nc1ccc(Cl)cn1`, the inhibition is -7.57% (inactive). The result for `COC(=O)c1ccccc1NC1=C/C(=N/S(=O)(=O)c2ccccc2)c2ccccc2C1=O` reads 5.16% (inactive).

For `CCC(C(=O)NC(C)C)n1nc(C)c2sc3ccccc3c2c1=O` (configuration not stated), the inhibition was 4.5% (inactive).

`COc1ccccc1-n1nnc(C(=O)N2CCCCC2)c1N`: the inhibition was -0.58% (inactive). As for `C=C(Br)Cn1c(C(C)O)nc2ccccc21` (configuration not stated), the inhibition is 1.71% (inactive). As for `Cc1ccc2c(c1)CN(CCC(=O)NCC(C)(C)CO)CC(C)O2` (configuration not stated), the figure is 5.33% (inactive). On to `COc1ccc(-c2cc(C(=O)Nc3ccccc3)c3ccccc3n2)cc1`, for which the inhibition was -2.31% (inactive). For `COc1ccc(S(=O)(=O)NCCN)cc1`, the inhibition was 4.56% (inactive). As for `COc1cc(C=O)ccc1OS(=O)(=O)c1ccc(Cl)cc1`, the inhibition is -7.3% (inactive). For `O=C(N/N=C/c1ccc([N+](=O)[O-])o1)c1cc(Cl)ccc1O`, the inhibition is 2.15% (inactive).

On to `CCCOC(=O)C1=C(C)NC2=C(C(=O)CC(C)(C)C2)C1c1cccs1` (configuration not stated), for which the inhibition is -1.04% (inactive) and 6.64% (inactive). Consider `Cc1ccccc1NC(=O)CCC(=O)OCC(=O)c1ccc([N+](=O)[O-])cc1`, for which the inhibition was 7.47% (inactive). As for `COc1ccc(CCNC(=O)c2cc(-c3ccccc3OC)n[nH]2)cc1OC`, the figure is 2.42% (inactive); as for `Cc1ncn(-c2ccc(Nc3nccc(-c4cc(C#N)cc(NC5CCN(C)CC5)c4)n3)cc2)n1`, 16.9% (inactive); as for `O=C(CSCc1cc2cccc3c2n(c1=O)CCC3)NCc1ccncc1`, 8.05% (inactive).

The values are drawn from PubChem BioAssay AID1259422 (The Scripps Research Institute Molecular Screening Center, 2018).
